Source: PubChem
PostGolgi ctrl – growth of the yeast control strain, post-Golgi counter-screen | actives 5% (n = 98,000) | inhibition, % at 10 µM | efflux-deficient yeast background strain, growth absorbance A615, 16 h
PostGolgi yeast – growth inhibition of a yeast mutant, post-Golgi transport screen; post-Golgi transport phenotypic cell assay; inhibition, % at 10 µM; actives 0.9% (n = 98,000); AID 739;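 also: yeast cells grown in 1536-well plates; yeast grown about 18 h at 30C before absorbance read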
CYP2C19 activ – activators of human cytochrome P450 2C19; 96,000 tested, under 10 active; recombinant CYP2C19, luciferin-H EGE luminescence; active compounds read high; 0 = fully inhibited enzyme, 1 = untreated enzyme; P33261; AID 1025; activation factor at 5 µM;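 active = activation factor of at least 2 at 5 µM in the primary screen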;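 also: 0 = wells with 2.5 mM tranylcypromine and 1 = vehicle-only wells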
Target sequence (P33261 whole entry, looked up): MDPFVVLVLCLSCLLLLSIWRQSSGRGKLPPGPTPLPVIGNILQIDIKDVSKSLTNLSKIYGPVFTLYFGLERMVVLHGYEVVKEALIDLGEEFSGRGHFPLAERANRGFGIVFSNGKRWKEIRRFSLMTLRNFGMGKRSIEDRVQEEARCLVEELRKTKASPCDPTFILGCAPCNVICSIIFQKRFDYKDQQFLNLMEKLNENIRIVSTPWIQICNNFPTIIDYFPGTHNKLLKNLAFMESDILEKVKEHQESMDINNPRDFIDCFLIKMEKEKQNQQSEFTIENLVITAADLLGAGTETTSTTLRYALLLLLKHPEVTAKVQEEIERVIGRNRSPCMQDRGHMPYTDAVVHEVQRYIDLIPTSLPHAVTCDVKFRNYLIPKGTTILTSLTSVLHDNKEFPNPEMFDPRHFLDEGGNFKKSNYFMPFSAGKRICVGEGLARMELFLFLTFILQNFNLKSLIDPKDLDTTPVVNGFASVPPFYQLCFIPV
CYP2C9 inhib – blocks human cytochrome P450 2C9; inhibition, % at 5 µM; P11712; CYP2C9 Supersomes, luciferin-H conversion, luminescence; actives 20% (n = 96,000);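 active = blocking of liver enzyme CYP2C9 beyond about 50% at 5 µM, limit read from the data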
CYP2C19 inhib – human CYP2C19 inhibition; CYP2C19 Supersomes, luciferin-H EGE luminescence, 30 min; inhibition, % at 5 µM; actives 21% (n = 96,000); AID 778;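 active = CYP2C19 inhibition above a set limit at 5 µM in the primary screen, cut at about 50% in these data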;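 also: plate controls were negative control wells for no effect and 2.5 mM tranylcypromine positive control for full effect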
CYP2C9 activ – CYP2C9 (human) activation; P11712; recombinant CYP2C9, luciferin-H conversion, luminescence; active compounds read high; factor 1 = untreated enzyme, 0 = blocked; activation factor at 5 µM; actives 1.4% (n = 96,000);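 active = activation factor of 2 or more for CYP2C9 at a 5 µM dose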;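 also: 0 = sulfaphenazole-blocked wells and 1 = vehicle-only wells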
* hit, by the source's call; nt = no result shown. A selection: hits, their analogues and other compounds. The true share with any hit is near 32%. Rule as the data show it, unless noted: active = inhibition above about 30%; inactive = the rest.

SMILES | PostGolgi ctrl | PostGolgi yeast | CYP2C19 activ | CYP2C9 inhib | CYP2C19 inhib | CYP2C9 activ
Cc1ccc(NC2=Nc3ccccc3CC2)cc1 | -0.3 | -4.2 | 0.2 | 37.6 | 83.7* | 0.6
CCOc1ccccc1C(=O)Nc1ccc(S(=O)(=O)N2CCOCC2)cc1 | 10.0 | -3.2 | 0.5 | -230.5 | 54.3* | 3.3*
CCC(C)[C@H](NC(=O)N1CCN(c2cccc(C(F)(F)F)c2)CC1)C(=O)OC (stereo not given in full) | 0.9 | 2.1 | 0.7 | -49.8 | 28.8 | 1.5
Cc1ccc(Oc2ccccc2/C=C/C(=O)O)cc1 | 3.7 | 6.6 | 1 | 5.2 | -0.1 | 0.9
C=CCN(C(=O)CNC(=O)c1ccco1)C(C(=O)NC1CCCCC1)c1ccccc1 (stereo not given) | 1.4 | 6.5 | 0.2 | 70.4* | 83.4* | 0.3
CCOc1c(OC(C)=O)ccc(/C=C2\N=C(SCC)SC2=O)c1[N+](=O)[O-] | 26.4 | -3.6 | 1 | 20.1 | 4.4 | 0.8
O=C(CSc1ccccc1)Nc1ccncc1 | 1.7 | -0.5 | 0.1 | 85.3* | 89.7* | 0.1
Cc1cccc(N(C(=O)Nc2ccccc2)C2=NCC(C)S2)c1 (stereo not given) | -1.6 | 5.8 | 0.3 | 81.2* | 68.2* | 0.2
CCn1c(=NC(=O)CSCC(=O)Nc2nccs2)sc2ccccc21 | 27.0 | -2.3 | 0.1 | 83.7* | 92.4* | 0.2
C=CCn1c(Sc2nncn2C)nc2c1c(=O)[nH]c(=O)n2C | -1.7 | -3.3 | nt | nt | nt | nt
O=[N+]([O-])c1cc(-c2cnc3ccccc3n2)ccc1Oc1ccc(F)cc1 | 14.9 | -0.2 | 0.9 | 31.8 | 12.5 | 0.7
COc1cc(OC)c(C2=NOC(C(=O)NCCc3ccccc3)C2)cc1Cl (stereo not given) | 15.1 | -3.2 | 0.4 | -28.3 | 61.5* | 1.3
Cn1c(Sc2ccc(Cl)cc2)c(C=O)c2ccccc21 | 37.4* | 8.1 | 1 | 95.8* | 3.9 | 0
Cc1noc(C)c1S(=O)(=O)N(CC(=O)N1CCn2c1nc1ccccc12)c1ccc(C(C)C)cc1 | 11.8 | -3.6 | 0.4 | 87.4* | 57.7* | 0.1
COC(=O)c1nnn(-c2nonc2N)c1CSc1ccccn1 | 8.1 | 23.9 | 0.2 | 23.2 | 80.1* | 0.8
O=C(Nc1ccc(F)cc1)c1cccnc1N1CCCCC1 | 16.9 | -3.3 | 0.2 | 62.0* | 75.1* | 0.4
O=C(CCc1ccccc1)NNC(=S)NC(=O)c1ccc(Cl)cc1 | 25.6 | 11.6 | 0.8 | 42.6 | 19.9 | 0.6
Cc1ccc(-n2nc3c([n+]2[O-])CCc2c-3no[n+]2[O-])cc1 | 15.4 | 1.1 | 1.2 | -34.1 | -21.6 | 1.3
Cc1noc(C)c1COC(=O)c1ccc(S(=O)(=O)NCc2ccco2)cc1 | 19.6 | -7.1 | 0.3 | 99.6* | 72.3* | 0
COc1ccc(C2N3CC4(C)CN2CC(C)(C3)C4O)cc1 (stereo not given) | -4.6 | 10.5 | 1.2 | -4.1 | -17.8 | 1
O=C(Cc1ncc(C(F)(F)F)cc1Cl)N1CCN(c2cccc(Cl)c2)CC1 | 27.9 | 3.3 | 0.2 | -59.6 | 83.6* | 1.6
COc1ccc(NC(=O)c2ccc3c(c2)C(=O)N(Cc2cccnc2)C3=O)c(OC)c1 | 0.1 | -6.9 | nt | nt | nt | nt
O=C(Nc1cccc(N2CCCC2)c1)c1cccs1 | 3.9 | 2.2 | 1 | 11.6 | -2.4 | 0.9
COc1ccc(S(=O)(=O)N2CCC(NC(=O)OCc3c(Cl)cccc3Cl)CC2)cc1 | 31.6* | -11.9 | 1.1 | -8.1 | -6.1 | 1.1
CCn1cnc2sc(-c3ccccc3)cc2c1=O | 9.3 | -5.6 | 0.6 | 71.0* | 44.4 | 0.3
SMILES | PostGolgi ctrl | PostGolgi yeast | CYP2C19 activ | CYP2C9 inhib | CYP2C19 inhib | CYP2C9 activ
COc1cc(-c2nc3cnccn3c2Nc2ccc(C)cc2)ccc1O | 34.2* | -7.5 | 0.2 | 54.8* | 79.6* | 0.5
OC(COCc1ccccc1)CN1CCN(c2ccccc2)CC1 (stereo not given) | 21.9 | 10.2 | 1 | -13.8 | 4.0 | 1.1
Cc1ccc(-n2ncc3c(N4CCC5(CC4)OCCO5)ncnc32)c(C)c1 | 11.2 | -2.4 | 1.3 | 7.7 | -26.5 | 0.9
Cc1cccc(-c2nnc(-c3cccc(NC(=O)Cc4cccs4)c3)o2)c1 | 25.7 | 81.4* | 0.3 | 64.8* | 71.6* | 0.4
COc1ccc2nc(/N=C\N(C)C)sc2c1 | 10.6 | 8.3 | 0.9 | -9.8 | 9.6 | 1.1
CCOC(=O)c1oc2cc(C)cc(O)c2c(=O)c1-c1csc(C)n1 | 3.0 | 3.5 | 1 | -28.5 | 4.1 | 1.3
CCc1nnc(NC(=O)C2CCC2)s1 | 8.4 | 7.3 | 1.1 | -4.8 | -5.1 | 1
CCN(CC)CCNC(=O)Cn1nc(Cc2cccnc2)c2ccccc2c1=O | 0.9 | -5.6 | 1 | 14.8 | -0.6 | 0.9
CCCCn1c(=O)[nH]c(=O)c2c1nc(CN1C(=O)c3ccccc3S1(=O)=O)n2CCC | -3.7 | -7.8 | 0.2 | 97.9* | 80.0* | 0
CN(C(=O)OCc1ccccc1)C(CC(N)=O)C(=O)O (stereo not given) | 5.4 | 5.8 | 1 | 0.1 | -3.9 | 1
COC(=O)c1ccc(OC)c(CSc2nnc(COc3cccc(C)c3)o2)c1 | 10.2 | -8.3 | 0 | 89.9* | 96.0* | 0.1
O=c1c2c(nc3c(-c4cccc5ccccc45)c[nH]n13)CCC2 | -0.9 | -2.3 | 0.9 | 69.3* | 7.2 | 0.3
Clc1ccc(COc2ccccn2)cc1Cl | -5.4 | 2.4 | 0.3 | 1.6 | 70.7* | 1
c1ccc(-c2nnc(SCc3cn4ccsc4n3)o2)cc1 | 9.8 | 3.2 | 0.3 | -2.9 | 69.3* | 1
Cc1ccc2nsnc2c1S(=O)(=O)N1CCN(CCc2ccccc2)CC1 | 1.0 | -4.2 | 0.1 | -12.6 | 91.5* | 1.1
O=c1cc(CSc2ccc(S(=O)(=O)N3CCCCC3)cn2)nc2sccn12 | 73.4* | 78.9* | 0.3 | 79.7* | 65.9* | 0.2
Cc1ccc(SCc2cn3c(C)csc3n2)cc1 | 12.7 | 0.3 | 0.1 | -186.8 | 90.4* | 2.9*
COc1ccc(OC)c(Nc2nc(-c3sc(N)nc3C)cs2)c1 | 16.0 | -1.3 | 0.5 | 73.3* | 53.4* | 0.3
O=C(NC1CCCCC1)C(c1ccncc1)N(C(=O)Cn1nnc(-c2cccs2)n1)C1CCCC1 (stereo not given) | 2.6 | -1.2 | nt | nt | nt | nt
Cc1ccc(OCC(=O)Nc2ccc(S(=O)(=O)Nc3onc(C)c3C)cc2)cc1 | 4.9 | 4.9 | 1 | 11.9 | -2.3 | 0.9
CCOc1ccc(NC(=O)C2CCN(S(=O)(=O)c3cccnc3)CC2)cc1 | -1.9 | 16.9 | 0.7 | -37.5 | 29.4 | 1.4
Cc1nc(SCn2nnc3ccccc3c2=O)nc(C)c1C | 0.5 | -0.2 | 0.2 | 8.5 | 75.2* | 0.9
